Screening data as filed in PubChem BioAssay.
Most compounds without a hit are left out; they make up all but 19% or so of the library.
IL-1B inflam inh: inhibitors of inflammasome signaling (IL-1 beta secretion); AID 743279; THP-1 LPS/ATP IL-1B secretion, AlphaLISA, 16 h; hits give low values; activity change, % at 57.5 µM; 360,000 compounds, 4.7% hits; in the data active = activity change below about -50%; inconclusive = mostly about -30% to -49%
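Secreted IL-1B measured by AlphaLISA bead assay after 16 h compound exposure of THP-1 cells; compounds (final up to 57.5 uM) added 1 h before LPS (250 ng/mL) and ATP (1.25 mM) stimulation; lower signal means less secretion.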
HT1080-NT tox: kills 2HG-producing HT-1080-NT fibrosarcoma cells; HT-1080-NT fibrosarcoma viability, CellTiter-Glo ATP luminescence, 48 h; Potency, µM (doses to about 46.1 µM), for the others: top-dose activity, negative = less viability, usual class: cytotoxic; 360,000 compounds, 1.6% hits;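 also: NT is the 2HG producing partner of a matched IDH1 knockdown line; potency is read from the fitted curve at half-maximal effect; 0% = DMSO-treated cells and -100% = media-only wells without cells; nearly all actives have a fitted effect of over 55% in size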
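HT-1080-NT; 750 cells/well; 5% FBS RPMI; 48 h compound, 37 degrees C; CellTiter-Glo luminescence; curve fitting and curve-class assignment.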
DT40 TDP1 no CPT: qHTS for Inhibitors of human tyrosyl-DNA phosphodiesterase 1 (TDP1): qHTS in cells in absence of CPT; DT40 Tdp1-/- hTDP1 cells, no CPT, ATP luminescence, 48 h; Potency, µM (series often up to 46.2 µM), for inactives: at the top dose activity change, negative = growth inhibition, actives largely listed as inhibitors; 420,000 compounds, 15% hits; AID 686978, 2013; also: potency is read from the fitted curve at half-maximal effect; nearly all actives have a fitted effect of over 55% in size
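Growth kinetics read by CellTiter-Glo luminescence after ≥48 hr at 37 °C. Cells: DT40 Tdp1-/- stably carrying human TDP1, 400 per well, compound exposure in the absence of CPT (DMSO vehicle).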
TDP1 cell CPT: DT40-hTDP1 cell growth loss with CPT; chicken DT40 Tdp1-/-;hTDP1 cells + 20 nM CPT, ATP luminescence, 48 h; Potency, µM (doses to about 46.2 µM), for inactives: top-dose activity change, negative = growth inhibition, hits mostly inhibitors; 420,000 compounds, 12% hits; AID 686979; also: potency is read from the fitted curve at half-maximal effect; nearly all actives have a fitted effect of over 55% in size
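Cell growth measured by CellTiter-Glo luminescence after a minimum 48 h, 37 C compound exposure with 20 nM CPT in Tdp1-knockout DT40 cells stably expressing hTDP1, seeded 400/well; qHTS titration format.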
HT1080 IDH1KD tx: kills HT-1080 cells with IDH1 knockdown; HT-1080 IDH1 knockdown viability, ATP luminescence, 48 h; Potency, µM (doses to about 46.1 µM), for the others: top-dose activity, negative = toxicity, usual class: cytotoxic; 360,000 compounds, 2% hits; AID 686971;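 also: potency is read from the fitted curve at half-maximal effect; 0% = DMSO wells and -100% = cell-free medium wells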
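Knockdown cells (IDH1KD HT-1080) received compounds 2 h after plating at 750 cells/well and were kept 48 h at 37 °C in 5% FBS RPMI. A CellTiter-Glo luminescence read gave % activity for curve fitting.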
ELG1 repair inh: blocks ELG1-dependent DNA repair in HEK293T cells; 330,000 compounds, 2.3% hits; Potency, µM (doses to about 46.1 µM), without a hit: at the top dose activity change, negative = inhibition, most hits filed as inhibitors; HEK293T ELG1-luciferase reporter, luminescence, 16 h; DNA damage induced by 5-fluorouridine; also: potency is read from the fitted curve at half-maximal effect; nearly all actives have a fitted effect of over 55% in size
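DMSO vehicle served as the neutral condition. Each well held 2,000 cells given 5-fluorouridine plus compound; after 16 hr at 37 °C/5% CO2, ONE-Glo was added and luciferase measured 30 min later.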
* marks the source's active call; other numbers are inactive results; ? = inconclusive; nt = no result shown; [ ] = remark or other dose. Unless noted, calls follow the shape of the dose curve; as a rule, active = well fitted curve in the direction sought with a large enough effect; inconclusive = small, poorly fitted or top-dose-only effect, or another doubt; inactive = no such curve, though single readings can be large; an effect the other way counts as inactive or inconclusive. Unless noted, % is scaled to controls: 0 for no effect and ±100 for the full control effect.

SMILES | IL-1B inflam inh | HT1080-NT tox | DT40 TDP1 no CPT | TDP1 cell CPT | HT1080 IDH1KD tx | ELG1 repair inh
COC(=O)N1CCC2(CCN(Cc3nccs3)CC2)CC1 | nt | nt | -26.3% | -6.7% | nt | nt
Cc1cccc(C)c1NC(=O)NS(=O)(=O)c1ccccc1 | 31.3 | 6.1% | 1.9% | -22.4% | 3.1% | nt
CC(C)c1ccc(NC(=O)C2Cc3c(-c4ccc5c(c4)OCO5)ccnc3O2)cc1 (stereo unspecified) | -57.5* | ? | 14.6µM* | ? | ? | nt
COc1cc(C#Cc2c(-c3cncn3C)n(C)c3ccc(-c4ccc5cc[nH]c5c4)cc23)cc(OC)c1 | -16.5 | ? | ? | 18.4µM* | -27.8% | ?
Cc1cc(C)c(S(=O)(=O)Nc2ccccc2C(F)(F)F)c(C)c1 | nt | nt | -12.4% | -7.0% | nt | nt
COC(=O)c1sc(N2C(=O)c3oc4ccccc4c(=O)c3C2c2ccc(O)cc2)nc1C (stereo unspecified) | nt | nt | -1.8% | -19.0% | nt | nt
CC(=O)C1=C(O)C(=Cc2ccccc2)OC1=O | -12.3 | -12.8% | ? | 1.8% | -6.5% | nt
CCCCOC(=O)CSC1=C(C#N)C(c2cccnc2)C(C(=O)OCC)=C(c2ccccc2)N1 (stereo unspecified) | -27.1 | -3.2% | ? | ? | -4.9% | ?
O=C(NCC(c1ccc2c(c1)OCO2)N1CCN(c2ccccc2)CC1)C(=O)Nc1cccc(F)c1 (stereo unspecified) | nt | nt | ? | -19.5% | nt | nt
COCCN(Cc1ccc(C)cc1)C(=O)[C@H]1O[C@@H](n2ccc(N)nc2=O)[C@H](O)[C@@H]1O | 29.1 | 7.4% | 4.0% | -13.3% | 18.3% | nt
Cc1ccccc1-c1ccc2ncnc(N3CCN(C)CC3)c2c1 | nt | nt | 16.4µM* | ? | nt | nt
Cn1c(=O)c(=O)n(C)c2cc(NC(=O)c3cccc(F)c3)c(Cl)cc21 | nt | nt | -22.1% | 6.4% | nt | nt
COc1ccc(-c2cc3ccccc3oc2=O)cc1NC(=S)NC(=O)c1ccc2c(c1)OCCO2 | -14.8 | 7.9% | 9.2µM* | 11.6µM* | -4.0% | ?
Cc1nc(N/N=C/c2ccccn2)sc1C | -101.4* | 13µM* | 1.3µM* | 1.3µM* | 14.6µM* | ?
COC(=O)C(C(C)C)N(Cc1cc(OC)cc(OC)c1)S(=O)(=O)CCl (stereo unspecified) | 16.2 | 6.3% | 20.6µM* | 16.4µM* | 3.2% | -18.6%
COc1ccc(CNC(=O)C2CCN(S(=O)(=O)c3ccc(N4CCCC4=O)cc3)CC2)cc1 | -3.7 | -1.6% | 11.6µM* | 25.9µM* | -0.4% | nt
COc1ccc(C2c3c(ncn(Cc4ccco4)c3=N)Oc3ccc4ccccc4c32)cc1 (stereo unspecified) | -76.7* | 20.6µM* | 16.4µM* | ? | ? | -7.3%
CC1C/C(=C/c2ccco2)C(=O)/C(=C/c2ccco2)C1 (stereo unspecified) | nt | nt | nt | nt | nt | -19.2%
Cc1cc(C)c(NC(=O)CCCCCNC2CCCCC2)c(C)c1 | -11.4 | 1.6% | ? | ? | 1.0% | -3.0%
COc1ccc(C(=O)NC2CCN(Cc3c(F)cccc3Cl)CC2)cc1OC | 33.6 | 5.8% | ? | -21.5% | -4.4% | ?
CCCCn1c(N)c(N(CCOC)C(=O)CCCc2nc3ccccc3c(=O)[nH]2)c(=O)[nH]c1=O | 0.8 | -3.4% | -4.3% | -6.3% | -3.6% | 15.4%
O=C(NC(c1ccc(F)cc1)c1ccc2ccccc2n1)C1CCN(CCOc2ccc(Cl)cc2)CC1 (stereo unspecified) | -26.5 | ? | 20.6µM* | 20.6µM* | 20.6µM* | nt
CCC(C(=O)Nc1cc(C)cc(C)n1)c1ccccc1 (stereo unspecified) | nt | -7.2% | ? | -22.5% | 4.1% | nt
COc1ccc(-n2nnc3c(SCC(=O)NCc4ccco4)ncnc32)cc1 | -16.2 | -26.8% | 2.91µM* | ? | ? | -10.4%
Cc1onc(-c2ccccc2)c1C(=O)NC(=S)NNC(=O)c1ccc(O)cc1O | 30.9 | ? | 4.61µM* | 4.11µM* | -27.6% | ?
SMILES | IL-1B inflam inh | HT1080-NT tox | DT40 TDP1 no CPT | TDP1 cell CPT | HT1080 IDH1KD tx | ELG1 repair inh
O=C(Nc1ccc2ccccc2c1)C(C1CC1)n1c(=O)c(-c2cc3ccccc3[nH]2)nc2ccccc21 (stereo unspecified) | -14.6 | ? | ? | ? | ? | nt
O=[N+]([O-])c1cc(S(=O)(=O)N2CCCC2)ccc1OCCOc1ccccc1 | ? | 10.2%[9.24 µM] | ? | ? | -4.8% | -23.6%
CCOc1cc(C=NN=C2c3ccccc3-c3ccccc32)ccc1O | -17.1 | -28.4% | 18.4µM* | ? | ? | nt
CN(C)c1cc(N/N=C/c2ccc(Cl)cc2)nc(N(C)C)n1 | -3.1 | -17.6% | 18.4µM* | ? | -14.6% | ?
Cc1ccc(C)c(CN2C(=O)c3ccccc3S(=O)(=O)c3ccc(C(=O)N4CCc5ccccc54)cc32)c1 | nt | nt | 5.8µM* | 5.8µM* | nt | nt
O=C(NCCO)c1ccc2nc(-c3ccco3)c(-c3ccco3)nc2c1 | -6.3 | -18.5% | 20.6µM* | ? | -16.2% | -21.9%
C=CCn1c(=N)n(CC(=O)c2ccc(Br)cc2)c2ccccc21 | -83.5* | ? | ? | ? | ? | -3.6%
CCC(C)NC(=O)Cn1c(=O)c2cccn2c2ccc(F)cc21 (stereo unspecified) | nt | nt | -7.5% | -12.4% | nt | nt
COc1cc(N/N=C/c2ccc(N(C)C)cc2)ncn1 | 8.3 | -12.4% | ? | -29.8% | -3.7% | ?
O=[N+]([O-])c1ccc(/C=C2\CCC(C3=CCCC3)=C2N2CCOCC2)cc1 | ? | 1.1% | 16.4µM* | ? | -17.0% | ?
Cc1nc2cnc(Oc3ccccc3)nc2n(C2CC2)c1=O | nt | nt | ? | -24.9% | nt | nt
CC(=O)c1c(C)[nH]c(C(=O)Nc2cccc(S(=O)(=O)N3CCCCC3)c2)c1C | ? | -18.0% | 14.6µM* | ? | -19.4% | ?
CCc1ccc(/C=C2\SC(=S)N(CCCC(=O)Nc3ccccn3)C2=O)cc1 | -13.0 | 5.5% | ? | ? | 6.2% | -18.4%
Cc1ccc(C)c(N2CCN(CCCNC(=O)c3ccc4nc(N5CCC(C)CC5)sc4c3)CC2)c1 | nt | nt | 9.2µM* | 14.6µM* | nt | nt
